From PubChem BioAssay (NCATS)
Records with an inconclusive call do not appear. Entries that show only a call come without a potency. A number with no mark means an inactive call. Calls of active or inactive are those of the source. Unless noted, calls come from the whole dose curve; as a rule, active = well fitted curve in the direction sought with a large enough effect; inconclusive = small, poorly fitted or top-dose-only effect, or another doubt; inactive = no such curve, though single readings can be large; an effect the other way counts as inactive or inconclusive.

How the values were obtained:
[1] = target: Calcium and integrin-binding protein 1 (Homo sapiens) (UniProt Q99828); assay: Confirmatory qHTS for Identification of Calcium Integrin Binding Protein 1 (CIB1) Competitor (AID 1508617); note: nearly all actives have a fitted effect of over 65% in size; note: potency is the fitted concentration of half-maximal effect
Method in brief: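 Confirmatory qHTS measures displacement of a FITC-alphaIIb peptide (100 nM) from CIB1-GST (1 uM) by fluorescence polarization. Calcium-containing HEPES buffer, pH 7.4; two 15 min room-temperature incubations.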

[2] = Counterscreen qHTS for small molecule stabilizers of the endoplasmic reticulum resident proteome: GLuc-NoTag assay (AID 1508627); note: series mostly up to about 76 µM
Method in brief: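 Counterscreen line: SH-SY5Y-GLuc-NoTag. Seed, 5 h; compound, 19 h; thapsigargin 100 nM, 4 h; 37C/5% CO2. Readout: secreted GLuc luminescence, coelenterazine 0.07x final, no lysis.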

[3] = Confirmatory qHTS for small molecule stabilizers of the endoplasmic reticulum resident proteome: Secreted ER Calcium Modulated Protein (SERCaMP) assay (AID 1508628); note: series mostly up to about 76 µM; nearly all actives have a fitted effect of over 40% in size
Method in brief: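 Reporter secretion upon ER calcium depletion (100 nM thapsigargin, 4 h, 37C) is measured as medium luminescence with coelenterazine, after 16 h compound pretreatment of SH-SY5Y-GLuc-SERCaMP cells; primary at three concentrations up to 38.3 uM, follow-up at 11 (up to 76.6 uM).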

[4] = Cell Viability qHTS for small molecule stabilizers of the endoplasmic reticulum resident proteome (AID 1508629); details: cell viability counter-screen, 100 nM thapsigargin for final 4 h;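 note: human SH-SY5Y neuroblastoma cells carrying the GLuc-SERCaMP reporter; compound exposure about 46 h in total before the viability read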
[5] = Primary qHTS for inhibitors of La Crosse Virus (LACV) - induced cell death in SH-SY5Y cells (AID 1508616);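 note: top concentration of the series differs between compounds; higher means more rescue of cells from virus-induced death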
Method in brief: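 SH-SY5Y, 6000 cells/well; cpd via pin tool in DMSO; LACV 0.01 MOI; 6 d 37C 5% CO2; ATPLite, 5 min RT; luminescence normalized to ±virus DMSO controls.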

[6] = target: Calcium and integrin-binding protein 1 (Homo sapiens) (UniProt Q99828); assay: Primary qHTS for Identification of Calcium Integrin Binding Protein 1 (CIB1) Competitor (AID 1508620);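 note: GST tagged CIB1 binding a fluorescein labelled alphaIIb integrin peptide tracer; top concentration of the series differs between compounds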
Method in brief: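 Fluorescence polarization competition: GST-tagged CIB1 (1 uM final) preincubated with compound 15 min at room temperature, then FITC-labelled alphaIIb peptide (100 nM final) added. After 15 min at room temperature, polarization read at Ex 480/Em 540.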

[7] = A High-Content qHTS Against Drug Library for the Identification of Small Molecules that Inhibit DYT1 Early Onset Primary Dystonia-Associated Cell Pathology (AID 1645839; calls by dose curve; note: series mostly up to about 46 µM)
Method in brief: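 Cells were seeded and left for 24 h, then dosed with compound alongside tetracycline induction of mutant EGFP-TorsinA. They were incubated for 48 h, fixed in 4% paraformaldehyde, permeabilized and imaged for mislocalization (%pathology) and cell count.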

[8] = target: Cytochrome P450 2D6 (Homo sapiens) (UniProt P10635); assay: Cytochrome P450 family 2 subfamily D member 6 (CYP2D6) small molecule antagonists: luciferase biochemical (cell-free) qHTS assay (AID 1645840; active = well fitted curve in the direction sought with a large enough effect in the repeat runs; an effect the other way counts as inactive or inconclusive; note: nearly all actives have a fitted effect of over 55% in size; note: potency is the fitted concentration of half-maximal effect)
Method in brief: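 P450-Glo CYP2D6 system: proluciferin substrate converted by enzyme to luciferin, read by luminescence proportional to activity. Enzyme-substrate mix with compound 10 min at room temperature, then NADPH regeneration 1 h before detection reagent.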

[9] = Primary qHTS for small molecule stabilizers of the endoplasmic reticulum resident proteome: Secreted ER Calcium Modulated Protein (SERCaMP) assay (AID 1508630)
Method in brief: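 The SH-SY5Y reporter protocol was run at 3 concentrations up to 38.3 uM (primary) or 11 concentrations (follow-up): 16 h compound, 100 nM thapsigargin for 4 h, then extracellular luciferase luminescence.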

Sequence of Cytochrome P450 2D6 (Homo sapiens) (P10635 whole entry, looked up): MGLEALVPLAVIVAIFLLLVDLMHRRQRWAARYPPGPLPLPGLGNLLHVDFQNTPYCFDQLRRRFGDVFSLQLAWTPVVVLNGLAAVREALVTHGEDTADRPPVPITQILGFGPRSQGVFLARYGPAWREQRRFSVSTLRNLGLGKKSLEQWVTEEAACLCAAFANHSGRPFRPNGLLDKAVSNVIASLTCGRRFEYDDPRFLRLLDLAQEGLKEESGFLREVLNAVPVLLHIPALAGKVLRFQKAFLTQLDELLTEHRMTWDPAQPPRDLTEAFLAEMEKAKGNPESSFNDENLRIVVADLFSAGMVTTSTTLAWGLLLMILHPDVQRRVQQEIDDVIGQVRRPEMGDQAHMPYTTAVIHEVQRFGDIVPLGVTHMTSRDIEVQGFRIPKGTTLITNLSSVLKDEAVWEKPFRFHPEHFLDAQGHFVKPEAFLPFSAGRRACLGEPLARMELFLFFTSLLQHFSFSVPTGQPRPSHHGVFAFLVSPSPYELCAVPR
Sequence of Calcium and integrin-binding protein 1 (Homo sapiens) (Q99828 whole entry, looked up): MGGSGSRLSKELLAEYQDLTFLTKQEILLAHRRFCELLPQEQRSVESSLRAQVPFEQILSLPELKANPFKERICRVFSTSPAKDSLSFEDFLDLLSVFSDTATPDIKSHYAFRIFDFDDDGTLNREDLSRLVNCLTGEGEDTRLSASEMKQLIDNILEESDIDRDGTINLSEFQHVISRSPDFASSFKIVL

## CC(C)Oc1cccc(NC(=O)c2ccccc2C(F)(F)F)c1
[1]
  Potency: inactive

## CCCCCCCCCCCCCCCC[N+](C)(C)C
[1]
  Potency: 70.8 µM (active)

## Nc1c(Cl)c(Cl)c(Cl)c(Cl)c1Cl
[2]
  Potency: inactive
[3]
  Potency: inactive
[4]
  max response: 1.55%

## O=[N+]([O-])c1c2ccccc2cc2ccccc12
[2]
  Potency: inactive
[3]
  Potency: inactive
[4]
  max response: -4.03%

## c1cc2ccc3cccc4ccc(c1)c2c34
[5]
  outcome: inactive
[6]
  outcome: inactive
[7]
  Potency: inactive
[8]
  Potency: inactive

## CC(C)(C)NC[C@H](O)c1ccc(O)cc1Cl
[5]
  outcome: inactive
[6]
  outcome: inactive
[7]
  Potency: inactive
[8]
  Potency: inactive

## O=S(=O)(O)C(F)(F)C(F)(F)C(F)(F)C(F)(F)F
[5]
  outcome: inactive
[6]
  outcome: inactive
[9]
  Potency: inactive
[7]
  Potency: inactive
[8]
  Potency: inactive

## C[C@]12CCC3C(CC[C@H]4C[C@H](O)CC[C@]34C)C1CC[C@@H]2C(=O)CO (some centres not stated)
[5]
  outcome: inactive
[9]
  Potency: inactive

## O=C(O)C(Cl)Cl
[5]
  outcome: inactive
[6]
  outcome: inactive
[9]
  Potency: inactive
[7]
  Potency: inactive
[8]
  Potency: inactive

## NC(CP(=O)(O)O)C(=O)O (configuration not stated)
[5]
  outcome: inactive
[9]
  Potency: inactive

## C[C@]12N[C@H](Cc3ccccc31)c1ccccc12
[5]
  outcome: inactive
[9]
  Potency: inactive

## CCCCCCCCc1ccc(O)cc1
[5]
  outcome: inactive
[6]
  outcome: inactive
[9]
  Potency: inactive
[8]
  Potency: 31 µM (active)

## CC[N+]1(CCOC(=O)C(O)(c2ccccc2)c2ccccc2)CCCCC1
[5]
  outcome: inactive
[6]
  outcome: inactive
[7]
  Potency: inactive

## COCCOCCO
[5]
  outcome: inactive
[6]
  outcome: inactive
[7]
  Potency: inactive
[8]
  Potency: inactive

## ClC1=C(Cl)[C@]2(Cl)[C@@H]3[C@@H]4C[C@@H]([C@H]5O[C@@H]45)[C@@H]3[C@@]1(Cl)C2(Cl)Cl
[5]
  outcome: inactive
[6]
  outcome: inactive
[9]
  Potency: inactive
[8]
  Potency: inactive
